Laboratory results as given in PubChem BioAssay (NCATS).
Inconclusive results are not listed. The source made the active and inactive calls. Unless noted, the call rests on the fitted dose curve; in most records, active means well fitted curve in the direction sought with a large enough effect; inconclusive means small, poorly fitted or top-dose-only effect, or another doubt; inactive means no such curve, though single readings can be large; an effect the other way counts as inactive or inconclusive.

Assays:
[1] = target: T1, Tyrosine-protein phosphatase non-receptor type substrate 1 (Homo sapiens) + Leukocyte surface antigen CD47 (Homo sapiens) (UniProt P78324+Q08722); experiment: CD47-SIRPalpha protein protein interaction - LANCE assay qHTS validation (AID 1347057; active means well fitted curve in the direction sought with a large enough effect in the signal ratio, with a control signal flat, not every such curve was filed as active; the % refers to the signal ratio; further: series mostly up to about 38 µM)
T1 sequence (P78324 whole entry, looked up, the tested form may be a part): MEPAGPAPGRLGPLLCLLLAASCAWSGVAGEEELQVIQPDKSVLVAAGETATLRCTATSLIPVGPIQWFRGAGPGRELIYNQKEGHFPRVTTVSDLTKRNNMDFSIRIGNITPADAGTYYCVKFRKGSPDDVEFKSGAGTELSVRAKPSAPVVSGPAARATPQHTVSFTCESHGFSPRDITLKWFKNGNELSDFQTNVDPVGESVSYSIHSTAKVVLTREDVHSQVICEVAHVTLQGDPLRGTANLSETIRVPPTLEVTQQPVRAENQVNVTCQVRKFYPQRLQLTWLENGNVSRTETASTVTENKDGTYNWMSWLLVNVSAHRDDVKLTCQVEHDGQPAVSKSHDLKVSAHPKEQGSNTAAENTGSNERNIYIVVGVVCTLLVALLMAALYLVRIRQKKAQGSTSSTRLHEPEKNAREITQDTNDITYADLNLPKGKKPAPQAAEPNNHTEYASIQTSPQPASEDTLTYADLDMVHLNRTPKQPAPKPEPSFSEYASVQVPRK
T1 sequence (Q08722 whole entry, looked up, the tested form may be a part): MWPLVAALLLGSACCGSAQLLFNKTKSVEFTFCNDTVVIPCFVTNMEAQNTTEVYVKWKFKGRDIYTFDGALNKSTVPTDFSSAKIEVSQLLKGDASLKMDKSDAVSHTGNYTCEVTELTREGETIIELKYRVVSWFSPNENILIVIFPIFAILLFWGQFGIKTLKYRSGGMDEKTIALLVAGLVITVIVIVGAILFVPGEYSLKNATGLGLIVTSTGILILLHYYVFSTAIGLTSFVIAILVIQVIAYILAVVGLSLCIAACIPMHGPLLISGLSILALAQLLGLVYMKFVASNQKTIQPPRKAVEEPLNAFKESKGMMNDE
Summary of the method: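 Inhibition of soluble CD47/SIRPalpha ectodomain association by titrated compounds, measured as 665/615 nm time-resolved FRET ratio after sequential 30 min room-temperature incubations.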

[2] = target: T1, Tyrosine-protein phosphatase non-receptor type substrate 1 (Homo sapiens) + Leukocyte surface antigen CD47 (Homo sapiens); experiment: CD47-SIRPalpha protein protein interaction - Alpha assay qHTS validation (AID 1347059);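 further: bead proximity luminescence from CD47 binding SIRPalpha after compound preincubation with SIRPalpha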
Summary of the method: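 AlphaScreen signal between CD47-His (12.5 nM) and biotin-SIRPalpha (25 nM) soluble extracellular domains, bead-captured via Ni-NTA and streptavidin. Compounds, in 7-point titrations, met SIRPalpha 30 min before CD47; PBS pH 7.4 with 0.05% IGEPAL.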

[3] = target: Parathyroid hormone/parathyroid hormone-related peptide receptor (Homo sapiens) (UniProt Q03431); experiment: qHTS for PTHR1 Agonists: Optimization Screen against the NCGC LOPAC library (AID 1347079);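 further: GloSensor cAMP luminescence in HEK-293 GP2 cells expressing human PTHR1 with IBMX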
Sequence of Parathyroid hormone/parathyroid hormone-related peptide receptor (Homo sapiens) (Q03431 whole entry, looked up): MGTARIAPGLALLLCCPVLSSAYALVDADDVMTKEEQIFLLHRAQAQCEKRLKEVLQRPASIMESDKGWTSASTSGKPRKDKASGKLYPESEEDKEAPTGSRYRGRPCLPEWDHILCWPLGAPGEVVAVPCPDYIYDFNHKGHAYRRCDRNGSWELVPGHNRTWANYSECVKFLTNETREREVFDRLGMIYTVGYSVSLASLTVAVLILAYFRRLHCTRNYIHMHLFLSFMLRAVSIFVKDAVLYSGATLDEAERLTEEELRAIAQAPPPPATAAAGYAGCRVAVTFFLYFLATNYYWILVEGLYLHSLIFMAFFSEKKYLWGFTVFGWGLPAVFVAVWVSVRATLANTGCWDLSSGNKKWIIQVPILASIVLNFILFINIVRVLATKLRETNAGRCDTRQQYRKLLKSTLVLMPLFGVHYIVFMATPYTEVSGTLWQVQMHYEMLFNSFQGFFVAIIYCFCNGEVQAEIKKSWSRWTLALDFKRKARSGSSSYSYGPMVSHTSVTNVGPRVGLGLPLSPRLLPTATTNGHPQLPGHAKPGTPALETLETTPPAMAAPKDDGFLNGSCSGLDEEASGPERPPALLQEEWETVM
Summary of the method: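 Signal increase flags agonism. GP2 cells, derived from HEK-293, express human PTHR1 and a GloSensor cAMP construct.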

[4] = qHTS of pediatric cancer cell lines to identify multiple opportunities for drug repurposing: Primary screen for TC32 cells (AID 1347089); further: nearly all actives have a fitted effect of over 60% in size
Summary of the method: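 In the primary qHTS, MIPE compounds were tested at 11 concentrations (0.78 nM to 46 µM) and NPC compounds at 8 (0.59 nM to 46 µM) on TC32 cells for 48 h. CellTiter-Glo luminescence gave viability.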

[5] = qHTS of pediatric cancer cell lines to identify multiple opportunities for drug repurposing: Primary screen for DAOY cells (AID 1347090); further: series mostly up to about 46 µM; nearly all actives have a fitted effect of over 55% in size
Summary of the method: (§1)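 Cell viability, CellTiter-Glo luminescence; 500-1,000 cells/well, 8- or 11-point titration, 48 h compound exposure at 37 degrees C, 5% CO2. Controls: DMSO neutral, bortezomib 2.3 µM final as positive.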

[6] = qHTS of pediatric cancer cell lines to identify multiple opportunities for drug repurposing: Primary screen for SJ-GBM2 cells (AID 1347091); further: potency means the concentration at half of the fitted maximal effect
Summary of the method: as §1

[7] = qHTS of pediatric cancer cell lines to identify multiple opportunities for drug repurposing: Primary screen for A673 cells (AID 1347092); further: nearly all actives have a fitted effect of over 45% in size
Summary of the method: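 48 h compound exposure, A673, 500-1,000 cells/well, 37 degrees C/5% CO2. MIPE: 11-point, 0.78 nM-46 µM; NPC: 8-point, 0.59 nM-46 µM (final). Readout CellTiter-Glo luminescence after 15 min RT.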

[8] = qHTS of pediatric cancer cell lines to identify multiple opportunities for drug repurposing: Primary screen for SK-N-MC cells (AID 1347093); further: potency means the concentration at half of the fitted maximal effect
Summary of the method: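 Metabolically active cells were quantified by ATP-dependent luminescence (CellTiter-Glo, 15 min at room temperature) following 48 h treatment. Cells had been plated at 500-1,000 per well and settled for 5 h beforehand.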

[9] = qHTS of pediatric cancer cell lines to identify multiple opportunities for drug repurposing: Primary screen for BT-37 cells (AID 1347094); further: series mostly up to about 57 µM
Summary of the method: (§2)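 Viability was measured as metabolically active cells after 48 hours of treatment, read by CellTiter-Glo luminescence. Compounds were tested at multiple final concentrations, giving concentration-response curves.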

[10] = qHTS of pediatric cancer cell lines to identify multiple opportunities for drug repurposing: Primary screen for NB-EBc1 cells (AID 1347095)
Summary of the method: as §2

[11] = qHTS of pediatric cancer cell lines to identify multiple opportunities for drug repurposing: Primary screen for U-2 OS cells (AID 1347096); further: nearly all actives have a fitted effect of over 50% in size
Summary of the method: (§3)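 Cells (500-1,000/well) rested 5 h, then received compounds for 48 h; metabolically active cells were measured by CellTiter-Glo luminescence. Final concentrations spanned up to 46 µM (MIPE, 11-point) or 0.59 nM-46 µM (NPC, 8-point) in primary screens, 11-point in follow-ups.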

[12] = qHTS of pediatric cancer cell lines to identify multiple opportunities for drug repurposing: Primary screen for Saos-2 cells (AID 1347097); further: nearly all actives have a fitted effect of over 40% in size; further: potency means the concentration at half of the fitted maximal effect
Summary of the method: as §2

[13] = qHTS of pediatric cancer cell lines to identify multiple opportunities for drug repurposing: Primary screen for SK-N-SH cells (AID 1347098); further: nearly all actives have a fitted effect of over 65% in size
Summary of the method: as §3

[14] = qHTS of pediatric cancer cell lines to identify multiple opportunities for drug repurposing: Primary screen for NB1643 cells (AID 1347099); further: nearly all actives have a fitted effect of over 50% in size
Summary of the method: as §2

[15] = qHTS of pediatric cancer cell lines to identify multiple opportunities for drug repurposing: Primary screen for LAN-5 cells (AID 1347100)
Summary of the method: as §3

[16] = qHTS of pediatric cancer cell lines to identify multiple opportunities for drug repurposing: Primary screen for BT-12 cells (AID 1347101); further: nearly all actives have a fitted effect of over 25% in size
Summary of the method: as §3

[17] = qHTS of pediatric cancer cell lines to identify multiple opportunities for drug repurposing: Primary screen for Rh18 cells (AID 1347102); further: nearly all actives have a fitted effect of over 65% in size
Summary of the method: as §3

[18] = qHTS of pediatric cancer cell lines to identify multiple opportunities for drug repurposing: Primary screen for OHS-50 cells (AID 1347103); further: nearly all actives have a fitted effect of over 40% in size; further: potency means the concentration at half of the fitted maximal effect
Summary of the method: as §3

[19] = qHTS of pediatric cancer cell lines to identify multiple opportunities for drug repurposing: Primary screen for RD cells (AID 1347104); further: nearly all actives have a fitted effect of over 55% in size; further: potency means the concentration at half of the fitted maximal effect
Summary of the method: as §2

[20] = target: T1, Tyrosine-protein phosphatase non-receptor type substrate 1 (Homo sapiens) + Leukocyte surface antigen CD47 (Homo sapiens); experiment: CD47-SIRPalpha protein protein interaction - HTRF assay qHTS validation (AID 1347058; active means well fitted curve in the direction sought with a large enough effect in the signal ratio, not every such curve was filed as active; the % refers to the signal ratio; further: series mostly up to about 38 µM)
Summary of the method: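 Soluble extracellular domains (6His-CD47, Avi-tag-biotinylated SIRPalpha) in PBS pH 7.4 with 0.05% IGEPAL CA-630. Compounds were preincubated 30 min at RT with CD47 and anti-His-Eu, then SIRPalpha and SAV-XL665 were added. TR-FRET 665/615 ratio.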

Measured: Potency

CCN(CC)CCNC(=O)c1cc(S(C)(=O)=O)ccc1OC
not listed: [20]
inactive: all other assays above

COc1cc2c(cc1OC)-c1cc(=Nc3c(C)cc(C)cc3C)n(C)c(=O)n1CC2
active: [6] 16.8 µM | [8] 4.22 µM | [18] 21.9 µM | [19] 23.7 µM
inactive: [1] | [11] | [17]

CC1=C(C)C(=O)C(CCCCC#CCCCC#CCO)=C(C)C1=O
active: [18] 21.9 µM
inactive: [1] | [2] | [3] | [5] | [6] | [9] | [10] | [11] | [13] | [19]

CC(C)(C)NCC(O)c1cc(O)cc(O)c1 (stereo not drawn)
not listed: [3] | [4] | [5] | [20]
inactive: all other assays above

Cc1scc2c1N(C(=O)CN1CCN(C)CC1)c1ccccc1NC2=O
not listed: [4] | [18] | [20]
inactive: all other assays above

CNCCC(Oc1ccccc1OC)c1ccccc1 (stereo not drawn)
not listed: [1] | [18]
inactive: all other assays above

CCN1CCC[C@H]1CNC(=O)c1c(O)c(Cl)cc(Cl)c1OC
not listed: [1] | [16]
inactive: all other assays above

Brc1c(NC2=NCCN2)ccc2nccnc12
not listed: [20]
inactive: all other assays above

COC(=O)[C@H]1[C@H]2C[C@@H]3c4[nH]c5cc(OC)ccc5c4CCN3C[C@H]2C[C@@H](OC(=O)c2cc(OC)c(OC)c(OC)c2)[C@@H]1OC
active: [12] 23.7 µM
inactive: [1] | [3] | [6] | [9] | [10] | [11] | [14] | [15] | [17]

Cc1nnc(SCC2=C(C(=O)O)N3C(=O)[C@@H](NC(=O)Cn4cnnn4)[C@H]3SC2)s1
not listed: [1]
inactive: all other assays above

CC1=NS(=O)(=O)c2cc(Cl)ccc2N1
not listed: [4] | [20]
inactive: all other assays above

Cc1ccc(Cl)c(Nc2ccccc2C(=O)O)c1Cl
inactive: [1] | [2] | [3] | [4] | [7] | [9] | [11] | [15] | [16] | [18] | [19]

COc1ccc([C@@H]2Sc3ccccc3N(CCN(C)C)C(=O)[C@@H]2OC(C)=O)cc1
not listed: [1]
inactive: all other assays above

Cc1ccc(/C(=C\CN2CCCC2)c2ccccn2)cc1
not listed: [1] | [17] | [18]
inactive: all other assays above

CN(C)C(=O)Oc1ccc[n+](C)c1
not listed: [1]
inactive: all other assays above
